Compound activity (PubChem BioAssay)
MEKK2mut PB1 HTS – signal of MEK5 binding to mutant human MEKK2 PB1 domain. bead flow cytometry, Alexa488-MEK5 binding to MEKK2 mutant. percent response, % at 10 µM. hit rate 0.35% among 290,000; in the data active = percent response above about 24%, passing the limit was not always enough
MEKK2 WT-MEK5 – raises or lowers MEK5 binding to wildtype human MEKK2 PB1 domain; bead flow cytometry, Alexa488-MEK5 binding to MEKK2 WT; actives lie on both sides; binding response (% of control), % at 10 µM; hit rate 1.1% among 290,000; AID 1531; in the data active = binding response below about 67% or above about 130%
UBC13 polyUb – human UBC13 polyubiquitination inhibition | hit rate 0.47% among 330,000 | AID 485273 | UBC13 polyubiquitin chain formation, TR-FRET | inhibition, % at 20 µM; in the data active = inhibition above about 45%, passing the limit was not always enough
MEKK3 PB1 HTS – MEKK3-MEK5 PB1 interaction, increase or decrease. Q99759. bead-based flow cytometry, Alexa488-MEK5 binding to MEKK3; actives lie on both sides; 0 = blocked by unlabeled MEK5, 100 = vehicle. binding response (% of control), % at 10 µM. hit rate 1.4% among 290,000;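 active = binding response more than 3 SD above or below the average of its plate-row segment, actives on both sides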;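 note: Alexa488 bead fluorescence after subtracting the streptavidin-only scavenger bead signal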
Target sequence (Q99759 whole entry, looked up): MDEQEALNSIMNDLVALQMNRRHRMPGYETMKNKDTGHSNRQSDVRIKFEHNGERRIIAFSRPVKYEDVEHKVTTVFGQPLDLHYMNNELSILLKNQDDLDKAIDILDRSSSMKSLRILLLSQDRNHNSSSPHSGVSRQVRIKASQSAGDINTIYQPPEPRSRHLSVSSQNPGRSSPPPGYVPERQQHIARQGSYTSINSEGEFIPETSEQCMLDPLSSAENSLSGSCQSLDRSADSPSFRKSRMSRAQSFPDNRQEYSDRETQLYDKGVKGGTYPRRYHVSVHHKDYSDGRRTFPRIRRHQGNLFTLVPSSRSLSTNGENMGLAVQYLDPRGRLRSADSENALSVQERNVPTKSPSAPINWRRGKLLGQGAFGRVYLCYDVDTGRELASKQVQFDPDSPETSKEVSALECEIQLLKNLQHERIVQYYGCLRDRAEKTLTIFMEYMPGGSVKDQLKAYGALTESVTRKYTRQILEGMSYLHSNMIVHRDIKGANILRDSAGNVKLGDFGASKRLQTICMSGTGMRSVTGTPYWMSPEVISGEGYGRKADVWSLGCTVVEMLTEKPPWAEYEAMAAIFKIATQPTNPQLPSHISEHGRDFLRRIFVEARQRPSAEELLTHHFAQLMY
MEKK2wt confirm – raises or lowers MEK5 binding to wildtype human MEKK2, retest | bead flow cytometry, Alexa488-MEK5 binding to MEKK2 WT; actives lie on both sides | binding response (% of control), % at 10 µM | shares compounds with MEKK3 PB1 HTS | hit rate 2.4% among 5,900 | AID 1892; in the data active = binding response below about 16% or above about 210%; inactive = in between
MEKK2mut-MEK5 – signal of MEK5 binding to mutant human MEKK2, retest. shares compounds with MEKK3 PB1 HTS. bead flow cytometry, Alexa488-MEK5 binding to MEKK2 mutant. percent response, % at 10 µM. hit rate 2% among 5,900; in the data active = percent response mostly above about 71%, no sharp cut-off; inactive = mostly below about 38%;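 note: higher means compound restores mutant binding toward wildtype level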
MEKK3-MEK5 inh – confirmation of inhibitors of MEK5 binding to human MEKK3. shares compounds with MEKK3 PB1 HTS. bead flow cytometry, Alexa488-MEK5 binding to MEKK3; stronger effect = lower value. binding response (% of control), % at 10 µM. hit rate 1.8% among 5,900;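 active = binding response below 72% of control, or above a set upper limit, though filed actives all read lower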
Each line names hits and unclear results; the compound was inactive in the other large screens (follow-up assays come after a bar, where shown); ! = not confirmed by another sample; [ ] = another dose, or the depositor's remark. Most compounds without a hit are left out; they make up all but 2.3% or so of the library.

CC(C)C(NC(=O)CNC(=O)OC(C)(C)C)C(=O)NCc1ccc(Cl)cc1 (centres undefined)	MEKK2 WT-MEK5 48[inhibitor] | MEKK2wt confirm inactive | MEKK2mut-MEK5 inactive | MEKK3-MEK5 inh inactive
O=C(O)c1ccc(-c2nnc(-c3ccccc3)o2)cc1	none
COc1ccccc1N1CCN(C2CCN(S(=O)(=O)c3ccc4ccccc4c3)CC2)CC1	MEKK2 WT-MEK5 145.0 | MEKK2wt confirm inactive | MEKK2mut-MEK5 inactive | MEKK3-MEK5 inh inactive
O=C(NNc1ccc(Cl)cc1)c1c(F)cccc1Cl	none
Cc1cccc(C(=O)NCc2nnc3c4ccccc4c(-c4ccccc4)nn23)c1	MEKK3 PB1 HTS 146 | MEKK2wt confirm inactive | MEKK2mut-MEK5 inactive | MEKK3-MEK5 inh inactive
NC(=O)c1nn(-c2ccccc2)nc1NC(=O)CN1CCCC1	none
CC1CCN(CCC(=O)N/N=C/c2ccc([N+](=O)[O-])cc2)CC1	none
OC(COc1cccc2ccccc12)CN1CCCC1 (centres undefined)	MEKK2 WT-MEK5 139 | MEKK2wt confirm inactive | MEKK2mut-MEK5 inactive | MEKK3-MEK5 inh inactive
CCc1ccc(-c2nc(CN3CCC(C(=O)NCCN(CC)c4ccccc4)CC3)c(C)o2)cc1	MEKK2 WT-MEK5 184.0 | MEKK2wt confirm inactive | MEKK2mut-MEK5 inactive | MEKK3-MEK5 inh inactive
O=C(NCc1cn(-c2ccccc2)nc1-c1ccccc1)c1ccc([N+](=O)[O-])cc1	MEKK3 PB1 HTS 131 | MEKK2wt confirm inactive | MEKK2mut-MEK5 inactive | MEKK3-MEK5 inh inactive
O=C(O)CN1C(=O)/C(=C\C(Br)=C\c2ccccc2)SC1=S	none
COc1ccc(OC)c(S(=O)(=O)N2CCCC2C(=O)NC(C)c2ccccc2)c1 (centres undefined)	none
CC1CCN(c2ccc(/C=N/n3nnnc3N)cc2[N+](=O)[O-])CC1	none
Cc1ccc(CNC(=O)CCC2CCCN(Cc3cc4ccccc4o3)C2)o1 (centres undefined)	none
O=C(NNC(=S)Nc1ccccc1)c1ccccc1[N+](=O)[O-]	MEKK2 WT-MEK5 7.0[inhibitor], MEKK3 PB1 HTS 5.0[inhibitor] | MEKK2wt confirm inactive | MEKK2mut-MEK5 inactive | MEKK3-MEK5 inh inactive
CCOC(=O)c1ccc(NC(=O)COc2ccccc2CNCCc2ccccc2)cc1	MEKK2 WT-MEK5 206.0 | MEKK2wt confirm inactive | MEKK2mut-MEK5 inactive | MEKK3-MEK5 inh inactive
CC(C)(C)OC(=O)C[C@H]1C/C=C\C[C@@H](CC(=O)N(CCO)Cc2ccccc2)C(=O)N[C@H](Cc2ccccc2)COC1=O	none (no result: MEKK2mut PB1 HTS, MEKK2 WT-MEK5, MEKK3 PB1 HTS)
CCOc1ccc(CC(=N)C2=C(O)CC(C)(C)CC2=O)cc1OCC	none
O=S(=O)(c1ccc(F)c(F)c1F)N1CCN(C(=S)NC2CC3CCC2C3)CC1 (centres undefined)	MEKK3 PB1 HTS 64[inhibitor] | MEKK2wt confirm inactive | MEKK2mut-MEK5 inactive | MEKK3-MEK5 inh inactive
COC(=O)c1ccc2c(=O)n(-c3ccccc3)c(SCN3C(=O)c4ccccc4C3=O)nc2c1	MEKK3 PB1 HTS 74[inhibitor] | MEKK2wt confirm inactive | MEKK2mut-MEK5 inactive | MEKK3-MEK5 inh inactive
CCn1c(/C=N/Nc2ccc(C(=O)O)cc2)nc2ccccc21	MEKK3 PB1 HTS 133.0 | MEKK2wt confirm inactive | MEKK2mut-MEK5 inactive | MEKK3-MEK5 inh inactive
O=C(Nc1nnc(Cc2ccccc2)s1)Nc1ccccc1F	none
CCOc1ccc(Br)cc1S(=O)(=O)NC(=O)c1ccccc1	none
CCN1CCCC1CNC(=O)c1cc2c(-c3ccc(Cl)cc3)nn(C)c2s1 (centres undefined)	MEKK2mut PB1 HTS 29, MEKK2 WT-MEK5 210 | MEKK2wt confirm inactive | MEKK2mut-MEK5 inactive | MEKK3-MEK5 inh inactive
COc1ccc(/C(=C/c2ccc(OC(F)F)c(OC)c2)C(=O)O)cc1OC	MEKK3 PB1 HTS 128.0 | MEKK2wt confirm inactive | MEKK2mut-MEK5 inactive | MEKK3-MEK5 inh inactive
OCCOCCOc1ccc(-c2nn[nH]n2)cc1	MEKK3 PB1 HTS 74.0[inhibitor] | MEKK2wt confirm inactive | MEKK2mut-MEK5 inactive | MEKK3-MEK5 inh inactive
Cc1cc(Cl)ccc1C(=O)C1CCCN(C(=O)c2cnsn2)C1 (centres undefined)	none
O=C(CCCN1C(=O)C(c2ccccc2)Oc2cccnc21)NCCc1ccc(Cl)cc1 (centres undefined)	none
CC[C@@H]1C/C=C\Cc2ccccc2[C@H](C(=O)C[C@@H](O)CC(C)=O)OC1=O	none (no result: MEKK2mut PB1 HTS, MEKK2 WT-MEK5, MEKK3 PB1 HTS)
S=C(Nc1ccc(Cl)cc1Cl)NC1CCN(Cc2ccccc2)CC1	MEKK2mut PB1 HTS 53 | MEKK2wt confirm inactive | MEKK2mut-MEK5 inactive | MEKK3-MEK5 inh inactive
COc1ccc(Cl)cc1NC(=S)NCCc1ccc(S(N)(=O)=O)cc1	none
CN1CCN(c2cc3c(c4c2[nH]c2ccccc24)C(=O)CC(C)(C)C3)CC1	MEKK2mut PB1 HTS 36, MEKK2 WT-MEK5 159 | MEKK2wt confirm inactive | MEKK2mut-MEK5 inactive | MEKK3-MEK5 inh inactive
CC(C)N(CC(O)COc1ccc(CC(N)=O)cc1)CC(O)COc1ccc(CC(N)=O)cc1 (centres undefined)	none
COc1ccc(NC(=O)c2cc(S(=O)(=O)NCC3COc4ccccc4O3)ccc2F)cc1 (centres undefined)	none
COc1ccc(-c2csc(N(CCCN(C)C)C(=O)c3ccc(C(C)(C)C)cc3)n2)cc1	MEKK2mut PB1 HTS 26, MEKK2 WT-MEK5 162 | MEKK2wt confirm inactive | MEKK2mut-MEK5 inactive | MEKK3-MEK5 inh inactive
O=C(CSc1ccc(-c2ccco2)nn1)NCc1ccccc1Cl	MEKK3 PB1 HTS 135 | MEKK2wt confirm inactive | MEKK2mut-MEK5 inactive | MEKK3-MEK5 inh inactive
CCOc1ccc2[nH]c3c(c2c1)CNCC3	MEKK2 WT-MEK5 158 | MEKK2wt confirm inactive | MEKK2mut-MEK5 inactive | MEKK3-MEK5 inh inactive
O=S(=O)(N/N=C\c1cn(-c2ccccc2)nc1-c1ccccc1)c1ccccc1	MEKK3 PB1 HTS 126 | MEKK2wt confirm inactive | MEKK2mut-MEK5 inactive | MEKK3-MEK5 inh inactive
Cc1ccc(NC(=O)CSc2nnc(C3CC3)n2CC2CCCO2)cc1C (centres undefined)	none
O=C(O)c1ccc(CSc2nc3ccccc3c(=O)n2-c2ccccc2)cc1	none
O=C(Nc1ccccc1)N(CCN1CCOCC1)Cc1ccccc1F	none
COC(=O)c1c(NC(=O)COc2ccc(Cl)cc2)sc2c1CC(C)(C)NC2(C)C	MEKK2mut PB1 HTS 49.0, MEKK2 WT-MEK5 186.0 | MEKK2wt confirm inactive | MEKK2mut-MEK5 inactive | MEKK3-MEK5 inh inactive
C#CCOCCOCCOCCNc1nc(N2CCN(C(=O)[C@H]([C@@H](C)CC)n3cc([C@@H](N)CC(C)C)nn3)CC2)nc(N2CCN(C(=O)[C@H](CCCCN)n3cc([C@@H](N)C(C)CC)nn3)CC2)n1 (some centres undefined)	MEKK2 WT-MEK5 146 | MEKK2wt confirm inactive | MEKK2mut-MEK5 inactive | MEKK3-MEK5 inh inactive
CCOC(=O)N1CCC(NC(=O)C2=CCN(S(=O)(=O)c3ccc(OC)cc3)CC2)CC1	MEKK3 PB1 HTS 128 | MEKK2wt confirm inactive | MEKK2mut-MEK5 inactive | MEKK3-MEK5 inh inactive
CCOc1cc(C(=O)N(CC)CC(=O)Nc2c(F)cccc2F)ccc1OCC(=O)N1CCCCC1	none (no result: MEKK2mut PB1 HTS, MEKK2 WT-MEK5, MEKK3 PB1 HTS)
